# Measured values reported in paper PMC5540273 (PLoS ONE, 2017).
# How the values were obtained:
# Details in all cases: concentration: 1 μM, replicates: in singlicate; n = 1
# [1] = test system: RPS6KA5(Kin.Dom.2-C-terminal)
# [2] = test system: T1, RSK1(Kin.Dom.1-N-terminal)
# T1 construct: gene RPS6KA1
# [3] = test system: T2, RSK1(Kin.Dom.2-C-terminal)
# T2 construct: gene RPS6KA1
# [4] = test system: T3, RSK2(Kin.Dom.1-N-terminal)
# T3 construct: gene RPS6KA3
# [5] = test system: T4, RSK2(Kin.Dom.2-C-terminal)
# T4 construct: gene RPS6KA3
# [6] = test system: T5, RSK3(Kin.Dom.1-N-terminal)
# T5 construct: gene RPS6KA2
# [7] = test system: T6, RSK3(Kin.Dom.2-C-terminal)
# T6 construct: gene RPS6KA2
# [8] = test system: T7, RSK4(Kin.Dom.1-N-terminal)
# T7 construct: gene RPS6KA6
# [9] = test system: T8, RSK4(Kin.Dom.2-C-terminal)
# T8 construct: gene RPS6KA6
# [10] = test system: S6K1
# [11] = test system: SBK1
# [12] = test system: SGK2
# [13] = test system: SGK3
# [14] = test system: SGK
# [15] = test system: SIK2
# [16] = test system: SIK
# [17] = test system: SLK
# [18] = test system: T9, SNARK
# T9 construct: gene NUAK2
# [19] = test system: SNRK
# [20] = test system: SRC
# 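Further: KINOMEscan kinase panel screen.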
SMILES,%Inh [1] [%],%Inh [2] [%],%Inh [3] [%],%Inh [4] [%],%Inh [5] [%],%Inh [6] [%],%Inh [7] [%],%Inh [8] [%],%Inh [9] [%],%Inh [10] [%],%Inh [11] [%],%Inh [12] [%],%Inh [13] [%],%Inh [14] [%],%Inh [15] [%],%Inh [16] [%],%Inh [17] [%],%Inh [18] [%],%Inh [19] [%],%Inh [20] [%]
Cl.Fc1ccccc1COc1ccc(Nc2ncnc3ccc(-c4nnc(C(F)(F)F)o4)cc23)cc1Cl [GW424170],0,1,1,0,0,0,0,0,2,0,0,0,0,0,0,1,20,0,0,0
CNc1nccc(-c2c(-c3ccc(F)cc3)ncn2CCCN2CCOCC2)n1 [SB-222516],17,5,0,9,55,3,0,7,87,2,0,15,44,10,0,12,5,24,18,0
Cc1ccc(NC(=O)c2cccc(C#N)c2)cc1-c1ccc(C(=O)Nc2ccncc2)cc1 [GSK1398463],1,24,0,0,6,9,0,0,1,11,0,10,2,0,15,0,0,0,17,26
Cc1ccc(C)c(NC(=O)NCCNc2ccnc(Nc3ccc(F)cc3)n2)c1 [GSK1379878],5,0,0,0,0,0,0,0,0,0,0,0,0,0,0,0,0,0,0,0
CC(C)N1CCC(n2cnc(-c3ccc(F)cc3)c2-c2ccnc(N)n2)CC1 [SB-223132],0,0,56,3,29,12,4,0,66,0,0,0,0,0,4,14,12,0,0,0
c1ccc(-c2ccc3c(-c4ccnc(Nc5ccc6c(c5)OCCO6)n4)cnn3n2)cc1 [GW818941],7,0,2,0,23,0,3,0,4,3,7,0,8,12,10,3,20,4,0,0
Clc1cc(Nc2ncnc3cc[nH]c23)ccc1OCc1ccccn1,1,0,28,10,0,26,20,2,28,29,41,24,28,31,8,16,21,27,26,15
CC(C)(C)OC(=O)NC1CCCN(c2cc(-c3ccc4c(N)n[nH]c4c3)nc(N)n2)C1 (centres unmarked) [GSK2286096],0,26,0,27,100,0,0,36,23,2,15,0,44,0,0,0,0,0,3,0
Cc1ccc(O)cc1Nc1cc(C(F)(F)F)nc2ccc(-c3ccncc3)cc12 [GW630823],9,0,0,0,0,0,5,4,14,0,0,3,0,14,11,4,26,0,0,18
COC(=O)c1cccc(NC(=O)NCCNc2ccnc(Nc3ccc(F)cc3)n2)c1 [GSK1379883],4,30,0,0,0,0,0,0,11,0,3,0,0,0,0,0,4,0,0,0
